Molecules are shown by their SMILES. The whole screen tested about 39,000 compounds, of which about 3,300 (8.5%) were called active. Shown is part of a subset that was picked to be rich in actives.

This experiment concerns HepG2. Nature of the experiment: cytotoxicity call (relative viability < 0.9). As to conditions: 10 µM.
Turning to `C[C@H]1CN([C@@H](C)CO)C(=O)Cc2cc(NS(=O)(=O)c3ccccc3)ccc2O[C@H]1CN(C)Cc1ccc2c(c1)OCO2`, the cytotoxicity call was “inactive”.

On to `Cc1ccc(S[C@]2(C(=O)NCC(C)C)CC(=O)N(Cc3ccccc3C(F)(F)F)[C@@H]2c2ccc(CO)cc2)cc1`, for which the cytotoxicity call is “inactive”.

As for `C[C@H](CO)N1C[C@H](C)[C@@H](CN(C)Cc2ccccc2)Oc2c(NC(=O)c3cnccn3)cccc2C1=O`, the cytotoxicity call is “inactive”.

`C[C@H]1CN([C@@H](C)CO)C(=O)c2cc(NC(=O)Cn3cnnn3)ccc2O[C@H]1CN(C)Cc1ccccc1`: the cytotoxicity call is “inactive”.

For `CC(=O)Nc1ncc(CN2CCOCC2)s1`, the cytotoxicity call was “inactive”.

As for `C[C@@H]1CN([C@@H](C)CO)C(=O)Cc2cc(NS(=O)(=O)c3ccc(F)cc3)ccc2O[C@H]1CN(C)Cc1ccc(-c2ccccc2)cc1`, the cytotoxicity call is “inactive”.

As for `NCCc1[nH]cnc1-c1cccs1`, the cytotoxicity call was “inactive”.

Regarding `C[C@@H]1CN([C@H](C)CO)C(=O)c2cc(NC(=O)Nc3ccccc3)ccc2O[C@@H](C)CCCCO[C@@H]1CN(C)Cc1ccc(C(F)(F)F)cc1`, the cytotoxicity call is “active”.

Take `C[C@@H]1CCCCO[C@H](CN(C)C(=O)C2CCCCC2)[C@@H](C)CN([C@@H](C)CO)C(=O)c2cc(NC(=O)NC3CCCCC3)ccc2O1`: the cytotoxicity call is “inactive”.

Consider `C[C@@H]1CN([C@@H](C)CO)C(=O)c2cc(NC(=O)Nc3ccc(F)cc3)ccc2O[C@H]1CN(C)CC1CCCCC1`, for which the cytotoxicity call is “inactive”.

With `O=C(C[C@H]1CC[C@H]2[C@@H](COC[C@@H](O)CN2C(=O)Nc2ccc(Cl)c(Cl)c2)O1)NCc1ccc(Cl)c(Cl)c1`, the cytotoxicity call is “active”.

For `C[C@H]1CN([C@@H](C)CO)C(=O)Cc2cc(NC(=O)CCC(F)(F)F)ccc2O[C@H]1CN(C)Cc1ccc(C(F)(F)F)cc1`, the cytotoxicity call is “inactive”.

Turning to `C[C@H](CO)N1C[C@H](C)[C@H](CN(C)Cc2ccc(C(F)(F)F)cc2)OCCCC[C@H](C)Oc2ccc(NS(=O)(=O)c3ccc(Cl)cc3)cc2C1=O`, the cytotoxicity call is “active”.

As for `CC(C)NC(=O)N(C)C[C@@H]1OCCCC[C@@H](C)Oc2ccc(NC(=O)Nc3ccccc3)cc2C(=O)N([C@@H](C)CO)C[C@H]1C`, the cytotoxicity call was “inactive”.

Regarding `COc1ccc(S(=O)(=O)N(C)C[C@@H]2Oc3c(NS(=O)(=O)c4ccc(F)cc4)cccc3C(=O)N([C@H](C)CO)C[C@H]2C)cc1`, the cytotoxicity call was “inactive”.

`COCC#Cc1ccc([C@@H]2[C@H]3CN(C(=O)c4ccncc4)CC(=O)N3[C@H]2CO)cc1`: the cytotoxicity call is “inactive”.

Regarding `C[C@H]1CN([C@@H](C)CO)S(=O)(=O)c2ccc(C3=CCCC3)cc2O[C@@H]1CN(C)S(=O)(=O)c1cn(C)cn1`, the cytotoxicity call was “inactive”.

The values above are taken from the antibiotic and cytotoxicity screens of Wong et al. (2023).
